Experimental data published in PubChem BioAssay (NCATS).
Several values for one entry are separate records, joined by “and”; a condition that tells them apart may be missing. Equal values may be shown once. Inconclusive results are not listed. Where a call stands in place of a potency, no number is given. A structure can be active in one record and inactive in another. Activity calls are given as the source filed them. Calls follow the shape of the dose curve; as a rule, active = well fitted curve in the direction sought with a large enough effect; inconclusive = small, poorly fitted or top-dose-only effect, or another doubt; inactive = no such curve, though single readings can be large; an effect the other way counts as inactive or inconclusive.

Key:
HEK293 = experiment: Cytotoxic Profiling of Annotated Libraries Using Quantitative High-Throughput Screening (AID 1296008); settings: Five cell lines viability, CellTiter-Glo ATP luminescence, 48-72 h; max response: stronger effect = lower value; also: nearly all actives have a fitted effect of over 60% in size; also: potency is read from the fitted curve at half-maximal effect
Procedure, shortened: (§1)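 Cytotoxicity was measured as CellTiter-Glo ATP luminescence, read after 10 min at room temperature. Compound treatment of the cells lasted 48 or 72 hr at 37 degrees Celsius in a qHTS format.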

MCC-13 = experiment: qHTS assay to identify novel small-molecules to repurpose for Merkel cell carcinoma treatment (AID 1296009); settings: MCC and control cell lines, CellTiter-Glo viability, 72 h; series mostly up to 46 µM; also: nearly all actives have a fitted effect of over 60% in size; also: potency is read from the fitted curve at half-maximal effect
Procedure, shortened: (§2)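 72 hr, 37 degree celsius; NPC 8-pt / MIPE 11-pt dose response; compound pinned in DMSO; CellTiter-Glo, 10 min RT, luminescence; normalized to no-cell and DMSO controls.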

MCC-26 = experiment: as above; settings: MCC and control cell lines, CellTiter-Glo viability, 72 h; series mostly up to 46 µM
Procedure, shortened: as §2

MKL-1 = experiment: as above; settings: MCC and control cell lines, CellTiter-Glo viability, 72 h; series mostly up to 46 µM
Procedure, shortened: as §2

WaGa = experiment: as above; settings: MCC and control cell lines, CellTiter-Glo viability, 72 h; series mostly up to 46 µM
Procedure, shortened: as §2

HaCat [1] = experiment: Cytotoxic Profiling of Annotated Libraries Using Quantitative High-Throughput Screening (AID 1296008); settings: Five cell lines viability, CellTiter-Glo ATP luminescence, 48-72 h; max response: stronger effect = lower value; also: nearly all actives have a fitted effect of over 60% in size; also: potency is read from the fitted curve at half-maximal effect
Procedure, shortened: as §1

KB-3-1 = experiment: as above; settings: Five cell lines viability, CellTiter-Glo ATP luminescence, 48-72 h; max response: stronger effect = lower value
Procedure, shortened: as §1

NIH3T3 [2] = experiment: as above; settings: Five cell lines viability, CellTiter-Glo ATP luminescence, 48-72 h; max response: stronger effect = lower value
Procedure, shortened: as §1

HACAT [3] = experiment: qHTS assay to identify novel small-molecules to repurpose for Merkel cell carcinoma treatment (AID 1296009); settings: MCC and control cell lines, CellTiter-Glo viability, 72 h; at 44.8 µM (top of the series) unless noted; also: nearly all actives have a fitted effect of over 60% in size; also: potency is read from the fitted curve at half-maximal effect
Procedure, shortened: as §2

MKL-2 = experiment: as above; settings: MCC and control cell lines, CellTiter-Glo viability, 72 h; series mostly up to 46 µM
Procedure, shortened: as §2

NIH3T3 [4] = experiment: as above; settings: MCC and control cell lines, CellTiter-Glo viability, 72 h; at 44.8 µM (top of the series) unless noted
Procedure, shortened: as §2

UISO = experiment: as above; settings: MCC and control cell lines, CellTiter-Glo viability, 72 h; series mostly up to 46 µM
Procedure, shortened: as §2

C33A = experiment: Primary qHTS to identify gynecologic anti-cancer compounds using libraries of approved drugs and bioactive compounds (AID 1345084); settings: Gynecologic cancer cell panel viability, ATPlite luminescence, 48 h; series mostly up to 57.5 µM; also: nearly all actives have a fitted effect of over 55% in size
Procedure, shortened: (§3)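 Cells, 1,000 per well, plated 16 h, then exposed 48 h at 37 C to compounds. Viability by ATPlite luminescence after 15 min at room temperature.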

CAOV3 = experiment: as above; settings: Gynecologic cancer cell panel viability, ATPlite luminescence, 48 h; series mostly up to 57.5 µM
Procedure, shortened: as §3

CASKI = experiment: as above; settings: Gynecologic cancer cell panel viability, ATPlite luminescence, 48 h; series mostly up to 57.5 µM
Procedure, shortened: as §3

Es-2 = experiment: as above; settings: Gynecologic cancer cell panel viability, ATPlite luminescence, 48 h; series mostly up to 57.5 µM
Procedure, shortened: as §3

HeLa = experiment: as above; settings: Gynecologic cancer cell panel viability, ATPlite luminescence, 48 h; series mostly up to 57.5 µM
Procedure, shortened: as §3

Hek293T = experiment: as above; settings: Gynecologic cancer cell panel viability, ATPlite luminescence, 48 h, control line for the selectivity index; series mostly up to 57.5 µM
Procedure, shortened: as §3

JEG-3 = experiment: as above; settings: Gynecologic cancer cell panel viability, ATPlite luminescence, 48 h; series mostly up to 57.5 µM
Procedure, shortened: as §3

## COc1ccc(C2=N[C@H](c3ccc(Cl)cc3)[C@H](c3ccc(Cl)cc3)N2C(=O)N2CCNC(=O)C2)c(OC(C)C)c1
HEK293
  Potency: 11.8 µM (active)
MCC-13
  Potency: inactive
MCC-26
  Potency: inactive
MKL-1
  Potency: 9.35 µM (active)
WaGa
  Potency: 2.96 µM (active)

## O=C1CCCC2=C1C(c1[nH]ncc1Cl)N=C(Nc1nc3ccccc3o1)N2 (stereo not drawn)
HaCat [1]
  max response: -0.0608% (inactive)
  outcome: inactive
KB-3-1
  max response: 5.25% (inactive)
  outcome: inactive
NIH3T3 [2]
  max response: -1.09% (inactive)
  outcome: inactive
HACAT [3]
  outcome: inactive
MCC-13
  Potency: inactive
MCC-26
  Potency: inactive
MKL-1
  Potency: inactive
MKL-2
  Potency: inactive
NIH3T3 [4]
  outcome: inactive
UISO
  Potency: inactive
WaGa
  Potency: inactive
C33A
  Potency: inactive
CAOV3
  Potency: inactive
CASKI
  Potency: inactive
Es-2
  Potency: inactive
HeLa
  Potency: inactive
Hek293T
  Potency: inactive
JEG-3
  Potency: inactive

## Cc1cc2c(C(C)C)c(O)c(O)c(C=O)c2c(O)c1-c1c(C)cc2c(C(C)C)c(O)c(O)c(C=O)c2c1O
HEK293
  Potency: 23.5 µM (active)
KB-3-1
  Potency: 9.35 µM (active)
MCC-13
  Potency: inactive
MKL-1
  Potency: 13.3 µM (active)
UISO
  Potency: 21.1 µM (active)
WaGa
  Potency: 23.7 µM (active)
CASKI
  Potency: inactive
Es-2
  Potency: inactive
JEG-3
  Potency: inactive

## NC(=O)c1ccc(-c2nc(-c3ccc4c(c3)OCO4)c(-c3ccccn3)[nH]2)cc1
HaCat [1]
  outcome: inactive
KB-3-1
  max response: -0.83% (inactive)
NIH3T3 [2]
  max response: -25.4% (inactive)
HACAT [3]
  outcome: inactive
MCC-13
  Potency: inactive
MCC-26
  Potency: inactive
MKL-1
  Potency: inactive
MKL-2
  Potency: inactive
UISO
  Potency: inactive
WaGa
  Potency: inactive

## CCc1cncnc1N1CCN(Cc2nc3ccc(C(F)(F)F)cc3[nH]2)CC1
HEK293
  Potency: 14.8 µM (active) and 13 µM (active)
HaCat [1]
  max response: -29.7% (inactive)
MCC-13
  Potency: inactive
MCC-26
  Potency: inactive
MKL-1
  Potency: inactive
MKL-2
  Potency: inactive
C33A
  Potency: inactive
CAOV3
  Potency: inactive
CASKI
  Potency: inactive
Es-2
  Potency: inactive
HeLa
  Potency: inactive
Hek293T
  Potency: inactive
JEG-3
  Potency: inactive

## Cc1ccc(-n2nc(C(C)(C)C)cc2NC(=O)Nc2ccc(OCCN3CCOCC3)c3ccccc23)cc1
HaCat [1]
  max response: -3.92% (inactive)
  outcome: inactive
KB-3-1
  outcome: inactive
NIH3T3 [2]
  max response: -5.48% (inactive)
HACAT [3]
  outcome: inactive
MCC-13
  Potency: inactive
MCC-26
  Potency: inactive
MKL-1
  Potency: inactive and 23.7 µM (active)
MKL-2
  Potency: 18.8 µM (active)
WaGa
  Potency: inactive
C33A
  Potency: inactive
CASKI
  Potency: inactive
Es-2
  Potency: inactive
HeLa
  Potency: inactive
Hek293T
  Potency: inactive
JEG-3
  Potency: inactive

## COc1c(Cl)cc2c([nH]c3cnccc32)c1NC(=O)c1cccnc1C
HaCat [1]
  outcome: inactive
KB-3-1
  max response: 9.41% (inactive)
  outcome: inactive
NIH3T3 [2]
  max response: -6% (inactive) and -16.3% (inactive)
HACAT [3]
  outcome: inactive
MCC-13
  Potency: inactive
MCC-26
  Potency: inactive
MKL-1
  Potency: inactive
MKL-2
  Potency: inactive
UISO
  Potency: inactive
WaGa
  Potency: inactive
C33A
  Potency: inactive
CAOV3
  Potency: inactive
CASKI
  Potency: inactive
Es-2
  Potency: inactive
HeLa
  Potency: inactive
Hek293T
  Potency: inactive
JEG-3
  Potency: inactive

## Clc1ccc(Nc2nnc(Cc3ccncc3)c3ccccc23)cc1
HaCat [1]
  max response: -5.86% (inactive)
  outcome: inactive
KB-3-1
  max response: -8.03% (inactive) and 60.3% (inactive)
NIH3T3 [2]
  max response: -1.18% (inactive) and -1.64% (inactive)
HACAT [3]
  outcome: inactive
MCC-13
  Potency: inactive
MCC-26
  Potency: inactive
MKL-2
  Potency: inactive and 13.3 µM (active)
UISO
  Potency: inactive
C33A
  Potency: inactive
CAOV3
  Potency: inactive
CASKI
  Potency: inactive
Es-2
  Potency: inactive
HeLa
  Potency: inactive
Hek293T
  Potency: inactive
JEG-3
  Potency: inactive
